This is an account of results in PubChem BioAssay (EPA / NIEHS).

SMILES strings stand for the structures. Records with an inconclusive call do not appear. Calls of active or inactive are those of the source. Rule for the calls: active = hit-call score of the fitted dose curve at least 0.9, where 1 is the maximum; inconclusive = response in the unintended direction; inactive = score below 0.9.

Cytochrome P450 3A4 (Homo sapiens), sequence (P08684 whole entry, looked up): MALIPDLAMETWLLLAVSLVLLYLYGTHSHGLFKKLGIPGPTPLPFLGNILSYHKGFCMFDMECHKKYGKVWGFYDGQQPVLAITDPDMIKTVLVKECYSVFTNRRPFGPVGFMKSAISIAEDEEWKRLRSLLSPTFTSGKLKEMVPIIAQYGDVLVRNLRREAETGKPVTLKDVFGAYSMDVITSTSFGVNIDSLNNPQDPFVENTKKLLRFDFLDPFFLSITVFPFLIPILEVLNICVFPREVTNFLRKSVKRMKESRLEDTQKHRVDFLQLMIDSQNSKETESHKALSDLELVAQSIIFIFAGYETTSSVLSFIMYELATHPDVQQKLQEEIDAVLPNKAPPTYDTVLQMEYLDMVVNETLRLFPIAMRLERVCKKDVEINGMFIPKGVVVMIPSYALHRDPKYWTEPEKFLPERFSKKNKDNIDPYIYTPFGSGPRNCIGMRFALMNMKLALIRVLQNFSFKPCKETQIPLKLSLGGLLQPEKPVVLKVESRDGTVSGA

Read-out in this assay: Cytochrome P450 3A4 (Homo sapiens) (UniProt P08684)
Nature of the assay: CLD_CYP3A4_6hr: CellzDirect (CLD) Gene Expression Assay for xenobiotic metabolism (CYP3A4) at 6 hours (AID 2283680). On the procedure: CLD_6hr is a cell-based, multiplexed-readout assay that uses hepatocyte, a human liver primary cell, with measurements taken at 6 hours after chemical dosing in a 96-well plate.CLD_CYP3A4_6hr is one of 16 assay component(s) measured or calculated from the CLD_6hr assay. It is designed to make measurements of mRNA induction, a form of inducible reporter, as detected with chemiluminescence signals by Quantitative Nuclease Protection Assay (qNPA) technology.Data from the assay component CLD_CYP3A4_6hr was analyzed at the endpoint, CLD_CYP3A4_6hr, in the positive analysis fitting direction relative to DMSO as the negative control and baseline of activity. Using a type of inducible reporter, gain-of-signal activity can be used to understand changes in the reporter gene as they relate to the gene CYP3A4. Furthermore, this assay endpoint can be referred to as a primary readout. To generalize the intended target to other relatable targets, this assay endpoint is annotated to the cyp intended target family, where subfamily is xenobiotic metabolism.
Human hepatocyte cultures were treated daily for two consecutive days with fresh dosing solutions containing appropriate concentrations of the 320 ToxCast chemicals (chemical identities were blinded to CellzDirect and other ToxCast collaborators), vehicle control (0.2% DMSO), and positive control inducers as summarized in Table 1. Due to the large number of treatment groups and chemicals examined, the ToxCast chemicals were divided into two groups (spanning two independent cultures of hepatocytes from separate donor preparations (Hu778: ToxCast plates 1 and 2; Hu776: ToxCast plates 3 and 4). Each preparation of human hepatocyte cultures was treated with respective vehicle control, medium only control, set of six positive controls/reference chemicals for the five hepatic receptor pathways, and a subset of eight of the ToxCast chemicals (indoxacarb, pyrithiobac-sodium, norflurazon, cyhalofop-butyl, methomyl, thiram, acetochlor, and propiconazole). These replicate data, coupled with internal replicates designed within the blinded ToxCast chemical library, provided additional data to evaluate interindividual differences between hepatocyte preparations and their potential impact on chemical profiles.Cell morphology and integrity were evaluated using phase-contrast microscopy as an indicator of hepatocyte cell health (Tyson & Green, 1987). Cultures for each treatment group (i.e., media, vehicle [0.2% DMSO], positive control inducers [multiple concentrations], and the ToxCast chemicals [multiple concentrations]) were observed and cell morphology was assessed relative to vehicle control cultures at each harvest time point (0, 6, 24, or 48 h). […] Images were evaluated at the conclusion of the study to assess changes in cell integrity and account for the effects of chemical exposure on uncharacteristic changes in concentration-dependent gene expression profiles. The results from these determinations of apparent cytotoxicity were annotated (yes/no) alongside the corresponding qNPA data for reference.At the conclusion of each treatment period, hepatocyte cultures (96-well) were washed with 1 volume of HBSS, lysed by addition of 25 ul ArrayPlate lysis buffer (HTG, Tucson, AZ), and 70 ul/well of Denaturation Oil, denatured by incubation at 95C for 10 min, and frozen at approximately -70C until analysis by nuclease protection assay (qNPA) (Roberts et al., 2007). For qNPA analysis, cell lysates were thawed at 50C for approximately 30 min, qNPA probes were added, and samples were incubated at 95C for 10 min to begin the detection process by denaturing the target RNA, dissociating the duplexes and secondary structure hybridization. At the conclusion of the hybridization period, S1 nuclease reagent was added to each sample to digest all nonprotected nucleotides at 50C for 60-90 min. […]
As to `O=C(O)CCCOc1ccc(Cl)cc1Cl`, the molecule was classed as inactive.
A word on the AC50: it is the concentration giving half of the maximal activity seen. On to `CC(C)(C)C(O)/C(=C\c1ccc(Cl)cc1Cl)n1cncn1` (stereo not given), for which the AC50 is 1.89 µM (active).
On to `COP(=S)(OC)Oc1ccc(SC)c(C)c1`, for which the molecule was called inactive.
As to `N#CN`, the molecule was called inactive.
With `CNC(=O)Oc1cccc(N=CN(C)C)c1`, the call was inactive.
`CCc1ccc(C(=O)NN(C(=O)c2cc(C)cc(C)c2)C(C)(C)C)cc1`: the AC50 was 0.708 µM (active).
For `COc1nn(CSP(=S)(OC)OC)c(=O)s1`, the molecule was called inactive.
Regarding `CCOCN(C(=O)CCl)c1c(C)cccc1CC`, the half-maximal activity concentration (AC50) is 0.328 µM (active).
For the molecule `Cc1[nH]c(=O)n(C(C)(C)C)c(=O)c1Cl`, the call was inactive.
With `CNC(=O)CSP(=S)(OC)OC`, the outcome was inactive.
As for `Clc1ccccc1-c1nnc(-c2ccccc2Cl)nn1`, the result was inactive.
Still for that read-out and setting: for `CCOC1Oc2ccc(OS(C)(=O)=O)cc2C1(C)C` (stereo not given) the value was “inactive”; for `CC1(C)C(C=C(Cl)Cl)C1C(=O)OC(C#N)c1ccc(F)c(Oc2ccccc2)c1` (stereo not given), “inactive”.
The same measure, in the same setting: for `COC(=O)c1ccccc1S(=O)(=O)NC(=O)N(C)c1nc(C)nc(OC)n1` the value was “inactive”.
On to `CCN(CC)C(=O)SCc1ccc(Cl)cc1`, for which the AC50 is 20 µM (active).
The same measure, in the same setting: for `CCC(C)Nc1c([N+](=O)[O-])cc(C(C)(C)C)cc1[N+](=O)[O-]` (stereo not given) the value was 1.2 µM (active).
As for `Cc1cc(C)nc(NC(=O)NS(=O)(=O)c2ccccc2C(=O)OC2COC2)n1`, the call was inactive.
On to `CC(C)OC(=O)Nc1cccc(Cl)c1`, for which the half-maximal activity concentration (AC50) was 12.2 µM (active).
On to `CCCN(CCC)c1c([N+](=O)[O-])cc(C(F)(F)F)cc1[N+](=O)[O-]`, for which the result was inactive.
With `ClC1C(Cl)C(Cl)C(Cl)C(Cl)C1Cl` (stereo not given), the molecule was called inactive.
In the case of `O=C(Nc1ccccc1)Nc1cnns1`, the molecule was classed as inactive.
On the same count and under the same terms, next, `CCOc1nc(NC)nc(NC(=O)NS(=O)(=O)c2ccccc2C(=O)OC)n1`: “inactive”.
For `C[C@H]1[C@H](c2ccc(Cl)cc2)SC(=O)N1C(=O)NC1CCCCC1`, the AC50 is 1.9 µM (active).
In the case of `OCCOc1ccccc1`, the molecule was classed as inactive.
As to `CCCN(CCOc1c(Cl)cc(Cl)cc1Cl)C(=O)n1ccnc1`, the outcome was inactive.
On to `O=C(O)COc1ccc(Cl)cc1Cl`, for which the AC50 was 0.49 µM (active).
As for `CCS(=O)(=O)c1cccnc1S(=O)(=O)NC(=O)Nc1nc(OC)cc(OC)n1`, the call was inactive.
Same read-out and setting: next, `CCC(C)(C)C(=O)OC1=C(c2ccc(Cl)cc2Cl)C(=O)OC12CCCCC2`: “inactive”; `COP(=S)(OC)Oc1ccc([N+](=O)[O-])cc1`: “inactive”.
`COP(=O)(OC)OC=C(Cl)Cl`: the molecule was called inactive.
The same measure, in the same setting: next, `CNC(=O)Oc1ccccc1OC(C)C`: “inactive”; `C#CCN1C(=O)COc2cc(F)c(N3C(=O)C4=C(CCCC4)C3=O)cc21`: “inactive”; `CC[C@H](C)[C@H]1O[C@]2(C=C[C@@H]1C)C[C@@H]1C[C@@H](C/C=C(\C)[C@@H](O[C@H]3C[C@H](OC)[C@@H](O[C@H]4C[C@H](OC)[C@@H](O)[C@H](C)O4)[C@H](C)O3)[C@@H](C)/C=C/C=C3\CO[C@@H]4[C@H](O)C(C)=C[C@@H](C(=O)O1)[C@]34O)O2` (tested in a mixture with another compound): “inactive”.
The same measure, in the same setting: for `CCC(C)(NC(=O)c1cc(Cl)c(C)c(Cl)c1)C(=O)CCl` (stereo not given) the value was “inactive”.
With `O=S1OCC2C(CO1)C1(Cl)C(Cl)=C(Cl)C2(Cl)C1(Cl)Cl` (stereo not given), the concentration at half-maximal activity (AC50) is 9.06 µM (active).
